“And” between values parts separate entries of the source, which are not always exact repeats. Equal values may be shown once. Inconclusive results are not listed. Some structures have more than one record in an assay (separate samples or runs), and their calls can disagree. The source made the active and inactive calls.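 The calls were made as follows, unless noted: active = mean z-score across replicates of 1.96 or higher in either the MELAS or the Rieske mutant cell line; inactive = the rest.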
How the values were obtained:
[1] = liver-stage malaria parasite growth inhibition, primary screen, cell-based, HepG2, luciferase luminescence, HepG2 viability (AID 624349; in the data active = parasite load remaining mostly below about 12%, no sharp cut-off; inactive = mostly above about 10%;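 also: 100% = mean of DMSO negative control wells on the same plate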); conditions: P. berghei liver stage in HepG2, luciferase luminescence, concentration not given here; parasite load remaining: stronger effect = lower value; viability: measured here: HepG2 viability without parasites
[2] = stimulators of nuclear beta-catenin in C2C12, primary screen, imaging, WNT3A-conditioned medium, mouse C2C12, NPC library (AID 1117326; in the data active = nuclear beta-catenin stimulation mostly above about 4.2%, no sharp cut-off; inactive = mostly below about 10%; also: reference of the scale not given here); conditions: stronger effect = higher value
[3] = stimulators of insulin release from INS-1E, primary screen, cell-based, 5 mM glucose, NPC library (AID 1117329;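 active = compound raises insulin release from rat beta cells at 5 mM glucose, no numeric limit stated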; also: reference of the scale not given here); conditions: rat INS-1E insulin secretion, at 10 µM, stronger effect = higher value
[4] = growth inhibition of GSK3B-pretreated HCT116 cells – cell-based, CellTiter-Glo, 0.2 to 20 µM (AID 1117336;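 active = compounds lowering colon cancer cell viability after pretreatment blocking the GSK3B kinase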); conditions: HCT116 viability after GSK3B inhibitor, at 20 µM, stronger effect = higher value
[5] = inhibition of endothelial tube formation, primary screen, imaging, VEGF stimulated, CD31 staining, tube area, NPC library (AID 1117340;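 active = compound that reduces growth-factor-driven endothelial tube area in a mixed cell culture, no cutoff stated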); conditions: VEGF-stimulated ADSC/ECFC co-culture, at 10 µM, stronger effect = higher value
[6] = glucagon-like peptide 1 release enhancers, primary assay, NCI-H716 cell line, NPC library (AID 1117341;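 active = compound raises GLP1 secretion from the human gut endocrine cells, with no numeric limit stated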; also: reference of the scale not given here); conditions: NCI-H716 cells, at 10 µM, stronger effect = higher value
[7] = HCT116 colon cancer cell growth inhibition, primary screen, CellTiter-Glo luminescence, NPC library (AID 1117342;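 active = compounds that lower survival of HCT116 colon cancer cells in the luminescence readout, no numeric limit stated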); conditions: at 20 µM (top of the series)
[8] = CellTiter-Glo luminescent readout of SW480 viability loss, NPC library primary (AID 1117343;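 active = compounds that lower viability of the colon cancer cells in the luminescence readout, with no numeric limit stated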); conditions: CellTiter-Glo luminescence; at 20 µM (top of the series) unless noted
[9] = decreased DLD-1 cellular survival, CellTiter-Glo luminescent readout, NPC compound collection, primary HTS (AID 1117346;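 active = compounds that lower survival of DLD-1 colon cancer cells in the luminescence readout, no cutoff given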); conditions: DLD-1 viability, CellTiter-Glo luminescence; at 20 µM (top of the series)
[10] = sensitizers of A549 cells to miR-34 induction, primary screen, imaging, A549 dox-inducible miR-34, nuclei and caspase counts (AID 1347080;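 active = compounds whose cell count with miR-34 switched on is under 0.7 times the count with it off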); conditions: A549 miR-34 inducible, Hoechst nuclei count, 48 h
[11] = survival rescue of mitochondrial mutant cells in low glucose, primary screen, MELAS cybrids, Rieske KO mouse fibroblasts, CellTiter-Glo (AID 1508586);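 also: z relative to plate mean and SD of compound and empty wells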
[12] = biological target: NAD(+) hydrolase SARM1 (Homo sapiens) (UniProt Q6SZW1); assay: SARM1 TIR NADase inhibitors, cell lysate, NAD-Glo luminescence (AID 1508614;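 active = compound whose remaining NAD level is above about 45 nM, limit read from the data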;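 also: higher remaining NAD means stronger inhibition of SARM1 NADase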); conditions: SAM-TIR HEK293T lysate NADase, at 1 µM, stronger effect = higher value
[13] = viability rescue of complex I mutant cybrids, primary screen, cell-based, galactose medium, ATP luminescence (AID 1645843;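 active = z-score of at least 1.8 in each of two replicates, scored against plate mean and spread of sample wells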;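 also: positive z means more ATP and so rescue of galactose-driven cybrid death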); conditions: complex I mutant cybrid cells, 72 h, stronger effect = higher value
[14] = hESC survival regulators, cell-based (AID 493140; call rule not given here;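 also: cells exposed to compounds for four days before counting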); conditions: human embryonic stem cell survival screen; stronger effect = higher value
[15] = biological target: ATP-dependent translocase ABCB1 (Homo sapiens) (UniProt P08183); assay: MDR1 (ABCB1) efflux transporter inhibition, cell-based (AID 377; in the data active = fluorescence slope change above about 50%); conditions: MDR1-expressing cells, fluorescent substrate accumulation slope; stronger effect = higher value; concentration not given here
[16] = stronger effect = lower value, cell number ratio, induced over uninduced
[17] = measured here: relative caspase fold change +Dox/-Dox
[18] = measured here: total cells with miR-34 induction, stronger effect = lower value
[19] = measured here: total cells without miR-34 induction
[20] = MELAS cybrid survival, CellTiter-Glo 48 h, stronger effect = higher value
[21] = Rieske KO mouse fibroblast survival, CellTiter-Glo 72 h

Sequence of NAD(+) hydrolase SARM1 (Homo sapiens) (Q6SZW1 whole entry, looked up): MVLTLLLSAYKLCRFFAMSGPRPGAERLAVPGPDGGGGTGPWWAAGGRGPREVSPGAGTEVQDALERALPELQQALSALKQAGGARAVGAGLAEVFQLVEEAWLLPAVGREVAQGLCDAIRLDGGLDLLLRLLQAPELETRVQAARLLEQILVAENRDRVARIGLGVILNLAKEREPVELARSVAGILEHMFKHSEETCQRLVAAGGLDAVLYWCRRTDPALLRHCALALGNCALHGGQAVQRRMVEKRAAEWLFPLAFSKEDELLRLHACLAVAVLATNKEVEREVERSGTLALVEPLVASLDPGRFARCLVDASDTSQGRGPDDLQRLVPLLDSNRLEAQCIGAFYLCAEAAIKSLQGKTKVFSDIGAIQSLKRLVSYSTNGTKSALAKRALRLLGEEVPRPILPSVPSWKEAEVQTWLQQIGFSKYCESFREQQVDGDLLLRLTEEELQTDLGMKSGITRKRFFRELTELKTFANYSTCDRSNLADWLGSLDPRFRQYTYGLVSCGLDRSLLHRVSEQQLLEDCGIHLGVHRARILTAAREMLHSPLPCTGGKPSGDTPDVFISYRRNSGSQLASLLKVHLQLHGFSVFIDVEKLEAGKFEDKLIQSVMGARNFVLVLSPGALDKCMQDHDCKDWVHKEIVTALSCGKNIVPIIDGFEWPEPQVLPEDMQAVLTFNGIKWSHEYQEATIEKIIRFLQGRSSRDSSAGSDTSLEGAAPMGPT
Sequence of ATP-dependent translocase ABCB1 (Homo sapiens) (P08183 whole entry, looked up): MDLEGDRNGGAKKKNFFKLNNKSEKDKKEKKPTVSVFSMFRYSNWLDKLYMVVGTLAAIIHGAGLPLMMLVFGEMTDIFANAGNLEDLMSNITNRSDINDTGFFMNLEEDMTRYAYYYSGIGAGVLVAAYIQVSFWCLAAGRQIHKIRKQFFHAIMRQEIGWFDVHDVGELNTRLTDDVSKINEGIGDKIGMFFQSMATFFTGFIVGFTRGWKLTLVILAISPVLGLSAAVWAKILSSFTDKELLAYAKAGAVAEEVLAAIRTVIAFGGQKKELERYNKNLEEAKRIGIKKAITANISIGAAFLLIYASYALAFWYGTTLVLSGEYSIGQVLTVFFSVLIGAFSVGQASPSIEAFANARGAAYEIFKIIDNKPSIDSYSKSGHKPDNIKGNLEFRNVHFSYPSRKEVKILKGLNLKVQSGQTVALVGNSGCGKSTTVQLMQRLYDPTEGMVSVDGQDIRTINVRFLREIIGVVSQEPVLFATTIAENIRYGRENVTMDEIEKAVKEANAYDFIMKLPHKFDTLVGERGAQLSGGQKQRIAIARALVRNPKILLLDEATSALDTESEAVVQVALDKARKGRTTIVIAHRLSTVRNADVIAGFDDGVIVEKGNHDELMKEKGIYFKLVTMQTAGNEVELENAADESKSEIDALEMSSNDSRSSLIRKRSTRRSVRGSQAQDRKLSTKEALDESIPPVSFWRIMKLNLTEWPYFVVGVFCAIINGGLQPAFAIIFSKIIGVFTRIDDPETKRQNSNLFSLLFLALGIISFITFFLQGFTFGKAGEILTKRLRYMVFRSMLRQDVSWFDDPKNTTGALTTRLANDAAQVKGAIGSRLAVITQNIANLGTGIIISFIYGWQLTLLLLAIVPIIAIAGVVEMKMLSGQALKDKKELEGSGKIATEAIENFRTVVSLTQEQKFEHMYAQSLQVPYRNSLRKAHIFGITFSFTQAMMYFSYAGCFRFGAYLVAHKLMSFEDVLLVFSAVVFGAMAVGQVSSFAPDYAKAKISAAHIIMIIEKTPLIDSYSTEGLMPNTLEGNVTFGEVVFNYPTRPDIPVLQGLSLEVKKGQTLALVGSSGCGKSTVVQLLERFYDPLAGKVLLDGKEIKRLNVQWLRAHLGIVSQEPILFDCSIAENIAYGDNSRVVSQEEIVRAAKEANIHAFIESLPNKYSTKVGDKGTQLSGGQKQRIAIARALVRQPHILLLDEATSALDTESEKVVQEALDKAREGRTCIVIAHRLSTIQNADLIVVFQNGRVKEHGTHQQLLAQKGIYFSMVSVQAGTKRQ

Structure (SMILES): CCN(CC)C(=O)/C(C#N)=C/c1cc(O)c(O)c([N+](=O)[O-])c1
- parasite load remaining [1]: 40.1% (inactive)
- viability [1]: 102%
- nuclear beta-catenin stimulation ([2]; at 10 µM): -0.4% (inactive)
- nuclear beta-catenin stimulation ([2]; stimulation, at 2 µM): 1.2%
- insulin secretion stimulation [3]: 1.5% (inactive)
- viability decrease [4]: 36% (inactive)
- tube area decrease [5]: 61.4% (active)
- GLP1 secretion stimulation [6]: 0% (inactive)
- inhibition of viability [7]: 29.2% (inactive)
- viability decrease (inhibition) [8]: 92.4% (active)
- viability decrease (inhibition) [9]: 35.8% (inactive)
- fold change [10, 16]: 0.873 (inactive)
- fold change [10, 17]: 0.914
- cell count [10, 18]: 10100
- cell count [10, 19]: 11500
- z-score [11, 20]: -0.387 (inactive) and -1.06 (inactive)
- z-score [11, 21]: -0.365 and -0.513
- remaining NAD [12]: 10 nM (inactive)
- z-score [13]: 0.125 (inactive)

Structure (SMILES): CC(=O)[C@H]1CC[C@H]2[C@@H]3C=CC4=CC(=O)CC[C@@]4(C)[C@@H]3CC[C@]12C
- survival [14]: 6.67 (inactive)
- parasite load remaining [1]: 84.3% (inactive)
- viability [1]: 94.2%
- nuclear beta-catenin stimulation ([2]; at 10 µM): 4.5% (inactive)
- nuclear beta-catenin stimulation ([2]; stimulation, at 2 µM): 1.5%
- insulin secretion stimulation [3]: -1.8% (inactive)
- viability decrease [4]: 6.3% (inactive)
- tube area decrease [5]: 4.8% (inactive)
- GLP1 secretion stimulation [6]: 3.1% (inactive)
- inhibition of viability [7]: 14.9% (inactive)
- viability decrease (inhibition) [8]: 64.2% (active)
- viability decrease (inhibition) [9]: 5.4% (inactive)
- fold change [10, 16]: 0.855 (inactive)
- fold change [10, 17]: 1.43
- cell count [10, 18]: 8320
- cell count [10, 19]: 9730
- z-score [11, 20]: 0.367 (inactive)
- z-score [11, 21]: 0.105
- remaining NAD [12]: 10 nM (inactive)

Structure (SMILES): COc1nccnc1NS(=O)(=O)c1ccc(N)cc1
- nuclear beta-catenin stimulation ([2]; at 10 µM): 1.5% (inactive)
- nuclear beta-catenin stimulation ([2]; stimulation, at 2 µM): 3.9%
- insulin secretion stimulation [3]: 1.7% (inactive)
- viability decrease [4]: 3.6% (inactive)
- tube area decrease [5]: 2.9% (inactive)
- GLP1 secretion stimulation [6]: 2.7% (inactive)
- inhibition of viability [7]: 6.8% (inactive)
- viability decrease (inhibition) [8]: -1.3% (inactive)
- viability decrease (inhibition) [9]: -5.6% (inactive)
- fold change [10, 16]: 0.87 (inactive)
- fold change [10, 17]: 0.163
- cell count [10, 18]: 9240
- cell count [10, 19]: 10600
- z-score [11, 20]: 0.483 (inactive)
- z-score [11, 21]: -0.166
- z-score [13]: -0.33 (inactive)

Structure (SMILES): OCCOCCN1CCN(C(c2ccccc2)c2ccc(Cl)cc2)CC1 (centres undefined)
- fluorescence slope change [15]: 127% (active)
- survival [14]: 12.3 (inactive)
- parasite load remaining [1]: 40.8% (inactive) and 106% (inactive)
- viability [1]: 45.3% and 147%
- nuclear beta-catenin stimulation ([2]; at 10 µM): 3.6% (inactive)
- nuclear beta-catenin stimulation ([2]; stimulation, at 2 µM): 2.4%
- insulin secretion stimulation [3]: 4.2% (inactive)
- viability decrease [4]: -78.9% (inactive)
- tube area decrease [5]: 28% (inactive)
- GLP1 secretion stimulation [6]: 13.3% (inactive)
- inhibition of viability [7]: 38.2% (inactive)
- viability decrease (inhibition) [8]: 46.4% (inactive)
- viability decrease (inhibition) [9]: 14.4% (inactive)
- fold change [10, 16]: 0.893 (inactive) and 0.907 (inactive) and 0.862 (inactive)
- fold change [10, 17]: 1.48 and 0.309 and 0.812
- cell count [10, 18]: 8690 and 7710 and 8370
- cell count [10, 19]: 9730 and 8500 and 9700
- z-score [11, 20]: -0.954 (inactive) and -0.244 (inactive) and -0.546 (inactive)
- z-score [11, 21]: 0.434 and -0.172 and -0.069
- z-score [13]: -0.645 (inactive)

Structure (SMILES): O=S(=O)(O)Oc1ccc(C(c2ccc(OS(=O)(=O)O)cc2)c2ccccn2)cc1
- nuclear beta-catenin stimulation ([2]; at 10 µM): -1.8% (inactive)
- nuclear beta-catenin stimulation ([2]; stimulation, at 2 µM): 1.7%
- insulin secretion stimulation [3]: -1.2% (inactive)
- viability decrease [4]: -2.3% (inactive)
- tube area decrease [5]: 11.8% (inactive)
- GLP1 secretion stimulation [6]: 1.3% (inactive)
- inhibition of viability [7]: -5.5% (inactive)
- viability decrease (inhibition) [8]: -2.2% (inactive)
- viability decrease (inhibition) [9]: -5.9% (active)
- fold change [10, 16]: 0.9 (inactive)
- fold change [10, 17]: 1.41
- cell count [10, 18]: 8720
- cell count [10, 19]: 9690
- z-score [11, 20]: -0.185 (inactive)
- z-score [11, 21]: -0.14

Structure (SMILES): O=C(NCC1CN(c2ccc(N3CCOCC3=O)cc2)C(=O)O1)c1ccc(Cl)s1 (centres undefined)
- nuclear beta-catenin stimulation ([2]; at 10 µM): 1.8% (inactive)
- nuclear beta-catenin stimulation ([2]; stimulation, at 2 µM): -0.7%
- insulin secretion stimulation [3]: 0.5% (inactive)
- viability decrease [4]: 55.9% (active)
- tube area decrease [5]: -0.6% (inactive)
- GLP1 secretion stimulation [6]: -0.6% (inactive)
- inhibition of viability [7]: 51.2% (active)
- viability decrease (inhibition) [8]: -16% (inactive)
- viability decrease (inhibition) [9]: 9.9% (inactive)
- fold change [10, 16]: 0.99 (inactive)
- fold change [10, 17]: 0.417
- cell count [10, 18]: 7630
- cell count [10, 19]: 7700
- z-score [11, 20]: -0.316 (inactive)
- z-score [11, 21]: -0.0771

Structure (SMILES): CN(C)CCN1C(=O)c2ccccc2N(C)c2ccccc21
- parasite load remaining [1]: 18.6% (inactive)
- viability [1]: 64.5%
- nuclear beta-catenin stimulation ([2]; at 10 µM): 0.8% (inactive)
- nuclear beta-catenin stimulation ([2]; stimulation, at 2 µM): -0.9%
- insulin secretion stimulation [3]: 14.4% (inactive)
- viability decrease [4]: 8.2% (inactive)
- tube area decrease [5]: 11.6% (inactive)
- GLP1 secretion stimulation [6]: 4% (inactive)
- inhibition of viability [7]: 0.3% (inactive)
- viability decrease (inhibition) [8]: 35.8% (inactive)
- viability decrease (inhibition) [9]: -35.8% (inactive)
- fold change [10, 16]: 0.889 (inactive)
- fold change [10, 17]: 1.32
- cell count [10, 18]: 10000
- cell count [10, 19]: 11300
- z-score [11, 20]: 0.44 (inactive) and -0.381 (inactive)
- z-score [11, 21]: 0.025 and -0.152
- z-score [13]: 0.475 (inactive)

Structure (SMILES): CC(C)Nc1cccnc1N1CCN(C(=O)c2cc3cc(NS(C)(=O)=O)ccc3[nH]2)CC1
- parasite load remaining [1]: 42.2% (inactive)
- viability [1]: 102%
- nuclear beta-catenin stimulation ([2]; at 10 µM): 0.8% (inactive)
- nuclear beta-catenin stimulation ([2]; stimulation, at 2 µM): -0.4%
- insulin secretion stimulation [3]: -1.5% (inactive)
- viability decrease [4]: -11.6% (inactive)
- tube area decrease [5]: -1.5% (inactive)
- GLP1 secretion stimulation [6]: 2.1% (inactive)
- inhibition of viability [7]: 28.8% (inactive)
- viability decrease (inhibition) [8]: 0.9% (inactive)
- viability decrease (inhibition) [9]: -21.2% (inactive)
- fold change [10, 16]: 0.904 (inactive)
- fold change [10, 17]: 1.31
- cell count [10, 18]: 9200
- cell count [10, 19]: 10200
- z-score [11, 20]: 0.775 (inactive) and 1.98 (active)
- z-score [11, 21]: 0.201 and 1.19
- z-score [13]: 0.98 (inactive)

Structure (SMILES): CC(=O)N(CC(O)CO)c1c(I)c(C(=O)NCC(O)CO)c(I)c(C(=O)NCC(O)CO)c1I (centres undefined)
- survival [14]: 14.3 (inactive)
- parasite load remaining [1]: 114% (inactive) and 69.4% (inactive)
- viability [1]: 108% and 73.4%
- nuclear beta-catenin stimulation ([2]; at 10 µM): -2.4% (inactive)
- nuclear beta-catenin stimulation ([2]; stimulation, at 2 µM): -1.5%
- insulin secretion stimulation [3]: 7% (inactive)
- viability decrease [4]: -5% (inactive)
- tube area decrease [5]: 1.5% (inactive)
- GLP1 secretion stimulation [6]: -5.6% (inactive)
- inhibition of viability [7]: 4.5% (inactive)
- viability decrease (inhibition) [8]: 4.9% (inactive)
- viability decrease (inhibition) [9]: 0.4% (inactive)
- fold change [10, 16]: 0.842 (inactive)
- fold change [10, 17]: 1.09
- cell count [10, 18]: 8930
- cell count [10, 19]: 10600
- z-score [11, 20]: 0.412 (inactive)
- z-score [11, 21]: -0.115
- remaining NAD [12]: 10 nM (inactive)

— PubChem BioAssay
